40 sequences from the OligoGym collection can be followed below.
Further: reference of the scale not given here.

In the first test the target is MCM6. The experiment in a line: pooled miR-30 sensor sort-seq; sequence = guide strand. To be noted: shRNA.
Consider TTGATTTATGTCTTCATTGTAG, for which the sensor-assay potency score (higher = more potent) is -0.457. The sequence TTTGGTTCCAACTTCACTGGGA came in with a sensor-assay potency score (higher = more potent) of 1.01. As to ATGAATAGCAACTTGATCCCGC, the sensor-assay potency score (higher = more potent) was determined as 0.187. As to TTACACATGAAAACAAAGGTAT, the sensor-assay potency score (higher = more potent) was -0.0386. For TACAACACACACCATTATCAGC, the sensor-assay potency score (higher = more potent) is -1.14. With TTGATCTAGATTGACATCAGGT, the sensor-assay potency score (higher = more potent) was 0.643. Turning to TAGAACATGATCATAGTGTGTG, the sensor-assay potency score (higher = more potent) was 0.881.

On to TTGATTTATTCAGTAACCGGAA, for which the sensor-assay potency score (higher = more potent) is -0.345.

For the sequence TAAAGTCACACTTGTCACCAGC, the sensor-assay potency score (higher = more potent) was -0.442. TATCTCTGATTCGATTTCCTTC: the sensor-assay potency score (higher = more potent) is -0.514. In the case of TAGATTTTTATCTTGACTCATC, the sensor-assay potency score (higher = more potent) was -0.898.

Another test deals with MED17. Described as above. The settings on record: shRNA.
Regarding TTTTATTCCACTGAACTTCTTT, the sensor-assay potency score (higher = more potent) stood at 0.579. Still for that read-out and setting: under TATTATTTTACATCTTGTCATA stands -1.34; under TTCAGGTATCTTTTTATCCAGA, -0.5. With TACACTAGGTGTCTCAACTGGT, the sensor-assay potency score (higher = more potent) was found to be 0.232. As to TATCTTTTTATCCAGATCGAGA, the sensor-assay potency score (higher = more potent) is -1.18. On the same count and under the same terms, under TTGCTGAACTGCATGTACCTGG stands 0.418; under TCTATGTACAACTCGAATCTGC, -0.242; under TTATCTTGTAAAACATCACTTT, -0.0835. Regarding TTCTGTAGCTCAGATCTCCGAG, the sensor-assay potency score (higher = more potent) is 0.121. Consider TTTATGAAACTCTCTAATCAGT, for which the sensor-assay potency score (higher = more potent) is -0.898.

Turning to TATTACTGCACAGTCATCTTAC, the sensor-assay potency score (higher = more potent) is -0.307.

On to TTTACATAAGAGAACATTCTGT, for which the sensor-assay potency score (higher = more potent) is -0.192.

The target of the next test is MED28. The description is as above. The settings on record: shRNA.
On to TAGTTCTGACACATCCTCTTTG, for which the sensor-assay potency score (higher = more potent) is -0.787. In turn, TTTGTAAGAAAAAACATTCTGT had a sensor-assay potency score (higher = more potent) of 0.226. Consider TTAGTTCTGACACATCCTCTTT, for which the sensor-assay potency score (higher = more potent) was -0.943. Still for that read-out and setting: the value for TAACTTGCTCTGGTTTCTGGAC was -0.587; that for TAAGAAAAAACATTCTGTCTGT was 0.366; that for TTCCGCTGTAATTCATTCCTTA was 0.0365. As to TCGAATTTCTTCCTGATCGGTG, the sensor-assay potency score (higher = more potent) is -0.612.

Consider TAAAATGAACTCATTATCTGGC, for which the sensor-assay potency score (higher = more potent) turned out to be 0.719. With TGTCTGTCTTGCAATATCCAGA, the sensor-assay potency score (higher = more potent) is -0.689. Consider TCGTCCACCAAAGTACTGCTGG, for which the sensor-assay potency score (higher = more potent) is -0.123. Same read-out and setting: the value for TTCGAATTTCTTCCTGATCGGT was -0.329.

Another test deals with MED31. The description is as above. To be noted: shRNA.
With TTGGAGCAGCTCTAACATGTGT, the sensor-assay potency score (higher = more potent) is -0.598. Turning to TATTGGAGCAGCTCTAACATGT, the sensor-assay potency score (higher = more potent) is -0.528. Consider TTTTTTGTCTTCACTGTACAAA, for which the sensor-assay potency score (higher = more potent) is -0.668.

Take TCGATTTCCAGCATCATCTGTC: the sensor-assay potency score (higher = more potent) was found to be 0.22. For TAAATTTCGCACACTGAGCATT, the sensor-assay potency score (higher = more potent) was -1.04. Regarding TTTGCTGTTGCTGCTCTGCCAA, the sensor-assay potency score (higher = more potent) was -0.936.
